Sampled rows, rich in hits. Any-hit rate of the full collection: about 7.9%.
MARV entry inh: qHTS for inhibitors of binding or entry into cells for Marburg Virus; Marburg virus pseudotyped entry inhibition, cell reporter; AID 540276, 2011; actives 1.8% (n = 300,000); Potency, µM (highest dose often 37.8 µM), for inactives: at the top dose activity change, negative = inhibition, actives largely listed as inhibitors; calls by dose curve; tested in HEK293 cells; also: potency is read from the fitted curve at half-maximal effect
FMDV inh: High Throughput Screening for Foot and Mouth Disease Virus Antivirals; FMDV antiviral cell-based qHTS; Potency, µM (titrated, usually from 57.9 µM), for inactives: at the top dose activity change, negative = inhibition, hits mostly inhibitors; actives 1.2% (n = 410,000); AID 1159524, 2015; calls by dose curve; tested in HEK293T cells; also: read-out not given here; potency is read from the fitted curve at half-maximal effect; nearly all actives have a fitted effect of over 45% in size
HCMV inh: qHTS Assay for inhibitors of the human cytomegalovirus (HCMV) | activity change, negative = inhibition, % at 57.5 µM | actives 4.5% (n = 410,000) | HFF cells, HCMV-luciferase reporter, 72 h; hits give low values; in the data active = activity change below about -60%; inconclusive = no clear call, values can overlap the other calls; inactive = above about -39%
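HFF cells seeded 16 h at 37C, treated with compounds, infected with luciferase-reporter HCMV at MOI 1 PFU/cell; luciferase read at 72 h post infection, normalized to buffer-only and Salinomycin controls.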
Lassa entry inh: qHTS for Inhibitors of binding or entry into cells for Lassa Virus; Lassa virus pseudotype entry inhibition, cell reporter; Potency, µM (top dose mostly 37.9 µM), without a hit: top-dose activity change, negative = inhibition, actives largely listed as inhibitors; actives 1.2% (n = 300,000); AID 540256, 2011; calls by dose curve; tested in HEK293 cells; also: potency is read from the fitted curve at half-maximal effect; nearly all actives have a fitted effect of over 50% in size
HCV inhibitor: qHTS Assay for Inhibitors of Hepatitis C Virus (HCV) | Huh7.5.1 HCVcc-Cre infection, luciferase reporter, 44 h | Potency, µM (series often up to 41.8 µM), without a hit: top-dose activity change, negative = inhibition, most hits filed as inhibitors | actives 3.4% (n = 340,000) | AID 651820, 2012; active = well fitted inhibition curve with a large enough effect; inconclusive = small, poorly fitted or top-dose-only effect, or another doubt; inactive = no such curve, though single readings can be large or run the other way; also: potency is read from the fitted curve at half-maximal effect
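Compounds are dispensed onto cells plated 4 h earlier at 1,000 per well, with HCVcc-Cre virus (about 0.5 moi) added next. Following 44 h of culture, luminescent signal is measured for 15 sec after 15 min with substrate at room temperature.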
Numbers without * were called inactive; ? = inconclusive; . = no result shown; ! = not confirmed by another sample; [ ] = another dose, or the depositor's remark. % is scaled to controls: 0 for no effect and ±100 for the full control effect.

SMILES | MARV entry inh | FMDV inh | HCMV inh | Lassa entry inh | HCV inhibitor
CC(=O)Nc1ncc(Cc2cccc(Cl)c2)s1 | ? | 0% | -33 | -17%[46.1 µM] | -17%
O=C(Nc1nc(-c2ccccn2)cs1)c1cc(Cl)ccc1[N+](=O)[O-] | 2.8µM* | -24% | -99* | 4.5µM* | 10µM*
COc1ccc(S(=O)(=O)N(C)C)cc1NCC(=O)Nc1ccc(Br)c(C)c1 | ? | -18% | ? | -19% | 10µM*
CCOC(=O)Cc1c(C)nc2c(-c3cccc(Br)c3)c[nH]n2c1=O | ? | -18% | -93* | 16µM* | ?
Cc1ccc(O)c(NC(=S)NC(=O)/C=C/c2ccco2)c1 | ? | 17% | -11 | ? | -5%
COc1ccc(-c2ccc(NC(=O)c3ccco3)cc2)nn1 | ? | 11µM* | 7 | ? | -20%
CN(C)c1cccc2c1c(NC(=O)c1ccc(F)cc1)nn2C | . | -27% | -5 | . | 10%
CCOC(=O)NNC(=O)CCn1c2c(c3ccccc31)CCCC2 | . | -5% | -89* | . | ?
Cc1cc(-c2ccccc2)nc(N2CCC(C(=O)NCc3ccccc3Cl)CC2)n1 | . | . | . | . | 3%
CC1CCc2nc(NC(=O)CN3CCN(Cc4ccc5c(c4)OCO5)CC3)sc2C1 (stereo unspecified) | ? | ? | -63* | -16% | 32µM*
Cc1ccc2c(c1)C(=O)C(=O)N2Cc1ccc(OC(C)C)cc1 | ? | -9% | -76* | ? | .
O=C(C=C1SCCS1)/C=C/c1ccco1 | ? | ? | 64 | 11µM* | 29%
COc1ccc(-c2cccc(NC(=O)c3ccco3)c2)nn1 | 10% | -6% | -34 | ? | -2%[8.37 µM]
CCc1ccc(CNC(=O)c2ccc(NC(=O)N3CC(C)Sc4ccccc43)cc2)cc1 (stereo unspecified) | ? | -10% | 27 | -9%[46.1 µM] | .
O=C(OCc1ccc(Br)cc1)c1cnc(Cl)c(Cl)c1 | -8%[46.1 µM] | 13% | -60* | . | 19%
CCOc1ccc(NC(=O)N(Cc2cn(CC)c3ccccc23)C2CCCCCC2)cc1 | ? | 38% | -87* | ? | .
Cc1ccc(-c2n[nH]c(=S)c3ccccc23)cc1S(=O)(=O)NCC1CCCO1 (stereo unspecified) | -17%[46.1 µM] | -8% | -63* | 9%[46.1 µM] | ?
Cc1ccc(CNS(=O)(=O)c2c(C)nc3sc(C)cn3c2=O)cc1 | . | 3% | 8 | 16%[46.1 µM] | .
O=S(=O)(NC1CCc2ccccc21)c1ccc(S(=O)(=O)N2CCCC2)cc1 (stereo unspecified) | ? | . | 5 | ? | 11µM*
COc1ccc(Nc2nn(-c3ccc(OC(F)(F)F)cc3)nc2C(C)=O)cc1 | 13%[46.1 µM] | 10% | 27 | ? | .
COc1ccc(-n2ccn(CC(=O)NCc3ccc(C)cc3)c(=O)c2=O)cc1OC | . | -8% | ? | 17%[46.1 µM] | .
CCN(CC)CCNC(=O)c1cc2c(=O)n(C)c3cc(Cl)ccc3c2s1 | 21%[46.1 µM] | 1% | 12 | 5%[46.1 µM] | .
CN(c1ccccc1)S(=O)(=O)c1cccc(NC(=O)C2CCCO2)c1 (stereo unspecified) | ? | -5% | -62* | ? | 5%
O=C1NC(=Nc2ccc(O)cc2)S/C1=C/c1ccco1 | ? | 5% | -1 | 4.6µM* | ?
CCCn1c(C)cc(/C=C(\C#N)C(=O)O)c1C | 2% | -11% | 90 | . | 9%
SMILES | MARV entry inh | FMDV inh | HCMV inh | Lassa entry inh | HCV inhibitor
C/C=C(/C)C(=O)OC1c2c(ccc3ccc(=O)oc23)OC(C)(C)C1OC(=O)/C(C)=C\C (stereo unspecified) | . | 28µM* | -23 | . | -49%
O=C(/C=C/c1cccc([N+](=O)[O-])c1)c1cccs1 | ? | -90% | -90* | ? | ?
Nc1nc(-c2ccccc2)c(C(=O)Nc2ccccc2)s1 | . | -6% | -61* | . | -6%
COC(=O)COc1cccc(NC(=O)c2ccc(Cl)cc2)c1 | ? | -18% | 3 | 1% | 2%
OC(CNCc1ccc(F)cc1)(c1ccc(F)cc1)c1ccc(F)cc1 | ? | ? | 41 | 0% | ?
NC(CO)C(=O)NNCc1ccc(O)c(O)c1O (stereo unspecified) | 5µM*! | -16% | ? | ? | -1%[8.37 µM]
O=C(Nc1ccc2nc(SCC(=O)N3CCCC3)sc2c1)c1ccccc1F | ? | 0% | -1 | 12%[46.1 µM] | .
COc1ccc(N2CCN(c3ncnc4c3cnn4C)CC2)cc1 | . | ? | -61* | -11%[46.1 µM] | .
Cc1ccc(C)c(NC(=O)Cn2cc(C(=O)c3ccco3)c3ccccc32)c1 | -22%[46.1 µM] | -25% | -34 | -30%[46.1 µM] | .
Cc1cc(Cl)ccc1OC(C)C(=O)N1CCCN(C(=O)C(C)Oc2ccc(Cl)cc2C)CC1 (stereo unspecified) | ? | 28µM* | ? | ? | ?
Cc1cc(N2CCN(c3ncccn3)CC2)nc2c(C)cccc12 | ? | ? | . | -10% | ?
COc1ccc(OCCNc2cc(Cl)ccc2[N+](=O)[O-])cc1 | 1% | . | -65* | 4% | ?
COc1ccc2[nH]cc(CCCN3C(=O)c4ccccc4C3=O)c2c1 | ? | -19% | -36 | 11µM* | -24%
Cc1nnc(SCC(=O)Nc2ccccc2NC(=O)CSc2nnc(C)s2)s1 | -5% | -7% | 13 | 5% | 7%
CC(C)C[C@H]1CNC(=S)N1C[C@H]1CCCN1C[C@H](CC(C)C)N1C[C@H](Cc2ccc(O)cc2)N(CC2CCCCC2)C1=S | . | -20% | ? | . | .
O=c1/c(=C/c2ccccn2)sc2nc3ccccc3n12 | ? | 10µM* | 69 | -10% | 0%
COc1cc(/C=C/c2cccc[n+]2C)ccc1OCC(=O)Nc1cccc(Cl)c1 | -19%[46.1 µM] | 10% | -70* | ? | -5%
C[C@H]1[C@@H](NS(=O)(=O)c2ccc([N+](=O)[O-])cc2[N+](=O)[O-])CC[C@@]23CCCN2C(=O)CCC[C@@H]13 | . | . | 12 | . | .
COc1cccc(/C=C/C(=O)c2ccc3c(c2)OCCO3)c1OC | ? | -1% | -96* | ? | -11%
CCCc1nc2c(C)cc(C)cc2c(N)c1CC | 23µM* | -24% | 28 | -1% | ?
Cn1cccc1C(=O)OCc1csc(-c2ccccc2)n1 | ? | -6% | 261 | ? | -22%
COc1ccc(NC(=O)c2ccc(COCC(F)(F)F)cc2)cc1OC | ? | -19% | -24 | 0% | -28%
CC(C)(C)OC(=O)N1CCCC(C(=O)Nc2cccc(C(=O)NCCCCc3ccccc3)c2)C1 (stereo unspecified) | ? | ? | 21 | . | -18%[8.37 µM]
O=C(COc1ccc(-n2ccnc2)cc1)Nc1cccc(F)c1 | . | -22% | ? | . | -26%
NS(=O)(=O)c1ccc(NC(=O)CN2CCN(S(=O)(=O)/C=C/c3ccccc3)CC2)cc1 | -18%[46.1 µM] | -2% | -100* | -1% | -13%
O=C(Nc1ccccc1)Nc1nc(-c2ccc(F)c(F)c2)cs1 | -8% | -23% | . | 0% | -23%
O=C(Nc1cnn(Cc2ccc(Cl)cc2)c1)c1ccc([N+](=O)[O-])cc1 | 11µM* | ? | -39 | ? | -3%

Compound activity (PubChem BioAssay)
